The values that follow come from PubChem BioAssay (EPA / NIEHS).

Results filed as inconclusive are left out. Active and inactive are the calls of the source. The calls were made as follows: active = hit-call score of the fitted dose curve at least 0.9, where 1 is the maximum; inconclusive = response in the unintended direction; inactive = score below 0.9.

human Thyroid Receptor alpha (THRa1), THRA (gene 7067), sequence (P10827 whole entry, looked up): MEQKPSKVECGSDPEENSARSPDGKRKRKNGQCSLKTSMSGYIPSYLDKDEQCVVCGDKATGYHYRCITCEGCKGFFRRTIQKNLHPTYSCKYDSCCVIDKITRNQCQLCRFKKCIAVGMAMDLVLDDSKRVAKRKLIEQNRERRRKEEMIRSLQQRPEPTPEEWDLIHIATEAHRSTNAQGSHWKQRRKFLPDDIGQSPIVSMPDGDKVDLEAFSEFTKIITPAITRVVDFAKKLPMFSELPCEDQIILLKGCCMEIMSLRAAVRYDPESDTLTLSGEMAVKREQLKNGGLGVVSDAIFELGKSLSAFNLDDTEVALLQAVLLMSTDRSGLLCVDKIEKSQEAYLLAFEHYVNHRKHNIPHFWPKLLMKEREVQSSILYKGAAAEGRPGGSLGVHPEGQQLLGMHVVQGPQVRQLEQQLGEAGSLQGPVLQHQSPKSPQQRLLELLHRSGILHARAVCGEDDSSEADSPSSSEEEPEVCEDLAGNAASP

The assay has as its target human Thyroid Receptor alpha (THRa1), THRA (gene 7067) (UniProt P10827). The experiment in a line: ATG_THRa1_TRANS: Attagene TRANS-FACTORIAL HepG2 Assay for human Thyroid Receptor alpha (THRa1) (AID 2283014). On the procedure: ATG_TRANS is a cell-based, multiplexed-readout assay that uses HepG2, a human liver cell line, with measurements taken at 24 hours after chemical dosing in a 24-well plate.ATG_THRa1_TRANS is one of 30 assay component(s) measured or calculated from the ATG_TRANS assay. It is designed to make measurements of mRNA induction, a form of inducible reporter, as detected with fluorescence intensity signals by Reverse transcription polymerase chain reaction (RT-PCR) and Capillary electrophoresis technology.Data from the assay component ATG_THRa1_TRANS was analyzed into 1 assay endpoint. This assay endpoint, ATG_THRa1_TRANS, was analyzed in the positive analysis fitting direction relative to DMSO as the negative control and baseline of activity. Using a type of inducible reporter, measures of mRNA for gain-of-signal activity can be used to understand the reporter gene at the transcription factor-level as they relate to the gene THRA. Furthermore, this assay endpoint can be referred to as a primary readout, because this assay has produced multiple assay endpoints where this one serves a reporter gene function. To generalize the intended target to other relatable targets, this assay endpoint is annotated to the nuclear receptor intended target family, where the subfamily is non-steroidal.
Human liver HepG2 cells are transiently transfected with multiple reporter transcription units (MRTUs) in 6-well plates using FuGene 6 reagent (Roche; 3 ml FuGene/1 mg DNA). The MRTU constructs are regulated by a cis-regulating element (promoter). […] A major difference between the CIS and TRANS system is that in CIS activities of endogenous TFs are measured, whereas the TRANS assay evaluates changes in activities of exogenous, chimeric NR-Gal4 proteins. […] At the end of 24 hour incubation, total RNA was isolated using TriZol reagent (Invitrogen). The isolated RNA is then reverse-transcribed using oligo(dT) primer and Mo-MLV reverse transcriptase (Invitrogen) with DNAse I (Ambion) treatment for 30 min. The one-tenth of the produced cDNA was amplified by PCR using Taq DNA polymerase (Invitrogen) and two reporter sequence-specific primers. The PCR products were fluorescently labeled by primer extension with 6-arboxyfluorescein (6-FAM) 5'-labeled reporter sequence-specific primer (2 min at 95 C, 20 s at 68 C and 10 min at 72 C) and these products were digested with 5U of HpaI (New England Biolabs) for 2h at 37 C. The fragments were purified using Qiaquick PCR columns (Qiagen), analyzed on an ABI 3130xL genetic analyzer (Applied Biosystems) with peak positions identified by using a set of X-rhodamine (ROX)-labeled MapMarker1000 molecular weight standards (BioVentures). The raw capillary electrophoresis data was processed using Attagraph software (Attagene).
Regarding `CC(C)=CCO`, the compound was classed as inactive.

Regarding `CC1=CCC2C(C1)C2(C)C` (stereo not given), the outcome was inactive.

As to `C[C@]12CC[C@H]3[C@@H](CCC4=CC(=O)CC[C@@]43C)[C@@H]1CC[C@@H]2C(=O)CO`, the call was inactive.

With `COc1cc(C=O)ccc1OC(=O)C(C)C`, the outcome was inactive.

Regarding `OCCCCCO`, the result was inactive.

As to `C=CCOc1nc(OCC=C)nc(OCC=C)n1`, the outcome was inactive.

As for `COc1ccc(O)cc1`, the compound was called inactive.

As to `CNCCO`, the outcome was inactive.

As for `CC(CC(C)(C)C)CC(C)(C)CC(C)(C)C` (stereo not given), the compound was called inactive.

In the case of `CCCCOCCOCCOCCOCCO`, the result was inactive.

For the compound `CN1[C@@H]2CC(OC(=O)[C@H](CO)c3ccccc3)C[C@H]1[C@@H]1O[C@@H]12` (stereo not given in full), the result was inactive.

Turning to `CC1=CCC(O)(C(C)C)CC1` (stereo not given), the call was inactive.

For `CC(c1cc2ccccc2s1)N(O)C(N)=O` (stereo not given), the result was inactive.

Consider `OCc1cccnc1`, for which the outcome was inactive.

Consider `O=C(O)c1ccc(C(=O)O)cc1`, for which the outcome was inactive.

In the case of `Cc1c(Cl)c(=O)oc2cc(O)ccc12`, the compound was called inactive.

On to `C=CCOC(=O)CCC1CCCCC1`, for which the result was inactive.

On to `C=C(C)C(=O)NCCCN(C)C`, for which the result was inactive.

Consider `c1ccc2c(c1)c1cccc3ccc4cccc2c4c31`, for which the compound was called inactive.

With `C/C=C(\C)C(=O)OCc1ccccc1`, the compound was called inactive.

In the case of `c1cc(C(c2ccc(OCC3CO3)cc2)c2ccc(OCC3CO3)cc2)ccc1OCC1CO1` (stereo not given), the outcome was inactive.

Turning to `CC(CN1c2ccccc2Sc2ccccc21)N(C)C` (stereo not given), the result was inactive.

In the case of `COCCCOc1ccnc(CS(=O)c2nc3ccccc3[nH]2)c1C` (stereo not given), the concentration at half-maximal activity (AC50) (usually the concentration at which the activity in the assay is half-maximal) is 100 µM (active).

With `COc1ccc(Cl)cc1C`, the result was inactive.

On to `Nc1nc2ccc([N+](=O)[O-])cc2s1`, for which the compound was classed as inactive.

`CCCCN`: the compound was called inactive.

Consider `O=[N+]([O-])c1ccc(C=Cc2ccc([N+](=O)[O-])cc2S(=O)(=O)O)c(S(=O)(=O)O)c1`, for which the outcome was inactive.

For the compound `CC(C)(COC(=O)c1ccccc1)COC(=O)c1ccccc1`, the compound was classed as inactive.

Regarding `CC(C)c1ccc(C(C)C)cc1`, the compound was classed as inactive.

Regarding `COc1ccc(Nc2ccccc2)c(C)c1`, the call was inactive.

With `NC(=O)Nc1ccc(Cl)cc1`, the outcome was inactive.

Take `CC(=O)[C@H]1CC[C@H]2[C@@H]3CC=C4C[C@@H](O)CC[C@]4(C)[C@H]3CC[C@]12C`: the result was inactive.

Turning to `CCC(=O)OCc1ccccc1`, the call was inactive.

Consider `O=C(Nc1ccccc1)c1cc([N+](=O)[O-])ccc1Cl`, for which the compound was classed as inactive.

Regarding `CN(C)CCCN`, the compound was classed as inactive.

For the compound `COc1cc2ncnc(Nc3cccc(Cl)c3)c2cc1OC`, the compound was called inactive.

For the compound `Cc1ccc(Nc2ccc(O)c3c2C(=O)c2ccccc2C3=O)cc1`, the outcome was inactive.

`CCC(O)CO` (stereo not given): the call was inactive.

In the case of `C=C(C)C(=O)OCc1ccccc1`, the compound was called inactive.

Regarding `C=CC(=O)OCC(O)COc1ccccc1` (stereo not given), the compound was classed as inactive.
